Results published in PubChem BioAssay (NCATS).
Results filed as inconclusive are left out. The source made the active and inactive calls. Calls follow the shape of the dose curve; as a rule, active = well fitted cell-killing curve with a large enough effect; inconclusive = small, poorly fitted or top-dose-only effect, or effect the other way; inactive = flat fitted curve, though single readings scatter.

test system: PA-1; assay: Primary qHTS to identify gynecologic anti-cancer compounds using libraries of approved drugs and bioactive compounds (AID 1345084); conditions: Gynecologic cancer cell panel viability, ATPlite luminescence, 48 h; series mostly up to 57.5 µM; activity change, negative = cytotoxicity: at the top concentration; also: nearly all actives have a fitted effect of over 55% in size
In short: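 Luminescence from the ATPlite ATP-monitoring reagent indicates viable cell number; lower signal means cytotoxicity. Cells received compound 16 h after seeding and were exposed for 48 h across five concentrations.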
% is scaled to controls: 0 for no effect and ±100 for the full control effect; potency is read from the fitted curve at half-maximal effect.

SMILES	activity change, negative = cytotoxicity	Potency
O=C(O)c1cccnc1Nc1cccc(C(F)(F)F)c1	-39.1% (inactive)	–
Cc1nc(Nc2ncc(C(=O)Nc3c(C)cccc3Cl)s2)cc(N2CCN(CCO)CC2)n1	–	251 nM (active)
Cc1cc(C2CCCCC2)n(O)c(=O)c1	–	2000 nM (active)
Cc1cc(=O)c2c(O)c3c(O)cc(=O)c4c3c3c(cc(O)c1c23)C(C)(C)C=4O	–	2820 nM (active)
CCCCN(CCCC)CCC(O)c1cc2c(Cl)cc(Cl)cc2c2cc(C(F)(F)F)ccc12 (centres undefined)	21.2% (inactive)	–
Cc1c(C(=O)NN2CCCCC2)nn(-c2ccc(Cl)cc2Cl)c1-c1ccc(Cl)cc1	-4.78% (inactive)	–
COc1cc(C(C)=O)ccc1OCCCN1CCC(c2noc3cc(F)ccc23)CC1	-10.8% (inactive)	–
COc1c2occc2cc2ccc(=O)oc12	4.14% (inactive)	–
Cc1ccc(Nc2nccc(N(C)c3ccc4c(C)n(C)nc4c3)n2)cc1S(N)(=O)=O	-29.6% (inactive)	–
COc1cc(Nc2c(C#N)cnc3cc(OCCCN4CCN(C)CC4)c(OC)cc23)c(Cl)cc1Cl	–	11200 nM (active)
CCCS(=O)c1ccc2nc(NC(=O)OC)[nH]c2c1 (centres undefined)	–	14100 nM (active)
CN1CCC(=C2c3ccccc3CCc3sccc32)CC1	-12.4% (inactive)	–
Cc1cccc(CN2CCN(C(c3ccccc3)c3ccc(Cl)cc3)CC2)c1 (centres undefined)	-4.11% (inactive)	–
c1ccc2[nH]c(-c3cscn3)nc2c1	-27.6% (inactive)	–
O=C(O)c1cc(=O)c2c(OCC(O)COc3cccc4oc(C(=O)O)cc(=O)c34)cccc2o1	7.78% (inactive)	–
CC(C)Oc1ccc2c(=O)c(-c3ccccc3)coc2c1	–	20000 nM (active)
CC[C@]1(O)C[C@H]2CN(CCc3c([nH]c4ccccc34)[C@@](C(=O)OC)(c3cc4c(cc3OC)N(C=O)[C@H]3[C@@](O)(C(=O)OC)[C@H](OC(C)=O)[C@]5(CC)C=CCN6CC[C@]43[C@@H]65)C2)C1	–	199 nM (active)
Cc1ccc(NC(=O)c2ccc(CN3CCN(C)CC3)cc2)cc1Nc1nccc(-c2cccnc2)n1	–	25100 nM (active)
OC(CN1CCN(c2cccc(Cl)c2)CC1)C(c1ccccc1)c1ccccc1 (centres undefined)	-2.56% (inactive)	–
NNc1nncc2ccccc12	5.93% [at 25.3 µM] (inactive)	–
CN(C)CCCC1(c2ccc(F)cc2)OCc2cc(C#N)ccc21 (centres undefined)	9.39% (inactive)	–
CN(C)c1ccc2nc3ccc(=[N+](C)C)cc-3sc2c1	–	891 nM (active)
CCCCc1ccc2nc(NC(=O)OC)[nH]c2c1	–	282 nM (active)
CCCOc1ccc2nc(NC(=O)OC)[nH]c2c1	–	282 nM (active)
Cc1ncc([N+](=O)[O-])n1CC(C)O (centres undefined)	-0.0795% (inactive)	–
CN(C)C(=O)[C@H](O)[C@H](Cc1ccccc1)NC(=O)c1cc2cc(Cl)ccc2[nH]1	5.18% (inactive)	–
COc1ccccc1N1CCN(CCN(C(=O)C2CCCCC2)c2ccccn2)CC1	-2.76% (inactive)	–
CN(C)[C@@H](CCOc1cccc2ccccc12)c1ccccc1	10.3% (inactive)	–
CCc1nc(N)nc(N)c1-c1ccc(Cl)cc1	–	7940 nM (active)
